Screening results as filed in PubChem.
This is a sample that favours compounds with a hit; in the whole collection about 3% have one here.
LMP1 NFkB inh – Epstein-Barr LMP1 NF-kappaB reporter inhibition | LMP1-induced NF-kappaB luciferase reporter cells, luminescence | inhibition, % at 12.5 µM | 350,000 tested, 0.69% active | AID 504558; in the data active means inhibition above about 41%;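 further: 0% = neutral control wells and 100% = reference inhibitor control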
CF NFkB inh – inhibitors of cystic fibrosis induced NF-kB; KKLEB NF-kB-GFP reporter, PAF-induced, GFP fluorescence overnight; inhibition, % at 5 µM; 360,000 tested, 0.86% active;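 active means at least 50% inhibition at 5 µM, scaled per plate between neutral and stimulator controls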;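 further: PAF is a Pseudomonas aeruginosa culture filtrate used as stimulus; plate controls were PAF-stimulated DMSO wells for no effect and unstimulated DMSO wells for full effect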
TRPM1 prom inh – MITF TRPM1 promoter inhibition in SK-MEL-5 cells | SK-MEL-5 TRPM1 promoter luciferase, 24 h | inhibition, % at 12.5 µM | 330,000 tested, 0.83% active | AID 488899;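 active means mean inhibition across replicates of 60% or more, whatever share of single replicates reaches that level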
Peg3 prom inh – reduces Peg3 promoter-driven luciferase expression in HeLa | HeLa PEG-Prom luciferase reporter, luminescence, overnight | inhibition, % at 20 µM | 360,000 tested, 1.7% active | AID 588405;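 active means inhibition of at least 50% at 20 µM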
HIF-2a inh – HIF-2a inhibition | 786-0 RCC cells HIF-2a reporter, luciferase luminescence, overnight | inhibition, % at 18.8 µM | 360,000 tested, 0.72% active | AID 624352;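 active means inhibition of the luminescence signal of 40% or more relative to plate controls, in a single-dose primary screen at 18.75 µM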
KKLEB tox – reduces viability of KKLEB cystic fibrosis airway cells. KKLEB CF airway cells viability, ATPlite luminescence, overnight; hits give low values; cells stimulated with P. aeruginosa culture filtrate. activity change (cytotoxicity), % at 5 µM. 360,000 tested, 0.36% active. AID 602141;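 active means corrected activity change at or below -50% at 5 µM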
An asterisk follows results filed as active; x = no result shown.

SMILES	LMP1 NFkB inh	CF NFkB inh	TRPM1 prom inh	Peg3 prom inh	HIF-2a inh	KKLEB tox
COc1ccc(-c2nsc3c(N4CCCCC4)ncnc23)cc1	31.4	-26.4	64.7*	48.9	59.8*	-62.0*
Cc1nnc(NC(=O)CS(=O)(=O)Cc2ccccc2)s1	3.4	6.3	-3.0	39.6	11.7	6.6
NC(COCc1ccccc1)c1csc(NC(=O)Nc2cccc(Cl)c2)n1 (stereo not drawn)	x	17.0	x	95.7*	5.4	-32.2
CCOC(=O)C1CCCN(C(=O)c2cc(C)n(C(C)(C)C)n2)CC1 (stereo not drawn)	x	-10.6	x	-1.0	13.4	-13.5
Cc1ccccc1CN1C(=O)CN(S(C)(=O)=O)CC1(C)C(=O)Nc1ccc2c(c1)OCCO2 (stereo not drawn)	x	x	x	x	-0.5	x
CCCCCCCCCCCCCCCC[N+](C)(C)Cc1ccc(F)cc1	4.3	10.4	28.4	105.4*	37.1	-31.9
Oc1cccc(-c2nc3ccccc3s2)c1	-12.8	-8.0	-15.7	-148.1	-106.7	-10.9
Cc1ccccc1CN1C(=O)/C(=C\c2ccc(C(=O)NCCN3CCOCC3)cc2)Sc2ccccc21	7.4	13.3	-2.6	56.6*	17.5	6.8
COc1cccc(/C=N/NC(=O)c2c(-c3ccccc3)noc2C)c1OC	-0.6	-15.2	4.9	-2.4	11.6	1.1
COc1cccc(Nc2cc(N3CCOCC3)c3nonc3c2[N+](=O)[O-])c1	-7.5	7.6	15.6	-1.4	26.1	-20.2
CC(=O)NC(CCS(C)(=O)=O)C(=O)Nc1ccc(Cl)c(Cl)c1 (stereo not drawn)	55.0*	-0.5	11.7	6.4	-0.8	10.1
Cc1cc(C)c(C#N)c(OCC2CCCO2)n1 (stereo not drawn)	x	3.9	x	-3.5	-10.2	-7.5
O=C(Nc1ccccc1C(=O)Nc1nccs1)c1ccccc1	x	-15.9	x	31.0	-1.0	5.5
COc1ccc(-c2cnc3c(NC(C)=O)cc(-c4ccc(C(=O)NC5CC5)cc4)cn23)cc1OC	x	46.2	x	35.6	2.5	-13.3
O=c1cccc2n1Cc1cc3ccccc3nc1-2	-33.9	-42.6	-35.0	-242.0	-179.4	13.5
O=C(CCC(=O)N1CCOc2ccc(Cl)cc21)NCCCN1CCC(Cc2ccccc2)CC1	-0.4	34.6	6.5	74.7*	-10.6	-21.0
CCOC(=O)C1=C(c2ccccc2)NC(N)=NC1c1ccc(OCc2ccc(C(=O)OC)cc2)cc1 (stereo not drawn)	-4.3	24.3	11.3	103.6*	-2.5	-34.5
O=C1CN(C(=O)c2ccc(F)c(S(=O)(=O)N3CCOCC3)c2)c2ccccc2N1	46.1*	16.4	-3.1	2.5	14.1	-0.2
Cc1cccc(C)c1-c1ccc(CN2C(CC(C)C)C(=O)N(Cc3cn(CCO)nn3)CCS2(=O)=O)cc1 (stereo not drawn)	9.7	39.1	4.5	58.5*	-10.3	2.3
CC(=O)C1CN(S(=O)(=O)c2ccc(C)cc2)C(c2ccccc2)CC1C (stereo not drawn)	x	x	x	x	5.1	x
c1ccc(C2C3=C(CCCC3)Nc3ncnn32)cc1 (stereo not drawn)	2.8	-3.4	-0.7	1.0	-7.1	5.1
COCCn1c(SCC(=O)Nc2sccc2C(N)=O)nc2cc(Cl)ccc2c1=O	7.7	-7.9	5.8	52.0*	13.8	1.9
CCCCNc1nc(N)nc(-c2cc(Cl)ccc2O)n1	-40.3	82.5*	-19.1	33.3	-183.9	-27.1
CNc1c2cccc(C)c2nc2c(C(=O)NCCN(C)C)cccc12	90.5*	95.1*	100.2*	108.0*	61.7*	-38.6
COc1cc(C2C3=C(COC3=O)Oc3cc4c(cc32)OCO4)ccc1O (stereo not drawn)	4.1	14.8	7.2	2.9	13.3	3.3
CC(=O)N(C)C[C@@H]1Oc2ncc(Br)cc2C(=O)N([C@H](C)CO)C[C@@H]1C	1.2	-23.4	x	-24.7	5.2	12.2
O=C(Nc1cccc(Cl)c1N1CCCCC1)c1ccc(N2CCOCC2)c([N+](=O)[O-])c1	9.8	65.4*	-12.9	19.2	10.8	-67.8*
COC(=O)[C@]12CCCCC=C1N(Cc1cccc3ccccc13)C(=O)[C@H](CC(=O)NCCc1ccccc1OC)C2	x	x	x	x	-16.6	x
COCCC(=O)N1CCCC(C(=O)c2ccc(C(F)(F)F)cc2)C1 (stereo not drawn)	49.0*	4.2	4.7	8.9	-3.5	-9.3
